{"source": "paper PMC9911399", "about": "“Two distinct binding modes provide the RNA-binding protein RbFox with extraordinary sequence specificity”", "binders": {"B1": {"name": "UGCUUUG (DNA:RNA)", "RNA": "GGGAGACCGGAAUUCAGAUUGUCCUGCUUUGUUAAAUCCCGUCGUAGCCACCA", "DNA 1": "CAATCTGAATTCCGGTCTCCC", "DNA 2": "TGGTGGCTACGACGGGATT"}, "B2": {"name": "CUGAGUG (DNA:RNA)", "RNA": "B1 RNA with U25C, G26U, C27G, U28A, U29G", "DNA 1": "CAATCTGAATTCCGGTCTCCC", "DNA 2": "TGGTGGCTACGACGGGATT"}, "B3": {"name": "UCACCCA (DNA:RNA)", "RNA": "B1 RNA with G26C, C27A, U28C, U29C, U30C, G31A", "DNA 1": "CAATCTGAATTCCGGTCTCCC", "DNA 2": "TGGTGGCTACGACGGGATT"}, "B4": {"name": "UAGGGAC (DNA:RNA)", "RNA": "B1 RNA with G26A, C27G, U28G, U29G, U30A, G31C", "DNA 1": "CAATCTGAATTCCGGTCTCCC", "DNA 2": "TGGTGGCTACGACGGGATT"}, "B5": {"name": "AGGGUUG (DNA:RNA)", "RNA": "B1 RNA with U25A, C27G, U28G", "DNA 1": "CAATCTGAATTCCGGTCTCCC", "DNA 2": "TGGTGGCTACGACGGGATT"}, "B6": {"name": "AGGGGGG (DNA:RNA)", "RNA": "B1 RNA with U25A, C27G, U28G, U29G, U30G", "DNA 1": "CAATCTGAATTCCGGTCTCCC", "DNA 2": "TGGTGGCTACGACGGGATT"}, "B7": {"name": "ACCGAGG (DNA:RNA)", "RNA": "B1 RNA with U25A, G26C, U28G, U29A, U30G", "DNA 1": "CAATCTGAATTCCGGTCTCCC", "DNA 2": "TGGTGGCTACGACGGGATT"}, "B8": {"name": "CACCAGG (DNA:RNA)", "RNA": "B1 RNA with U25C, G26A, U28C, U29A, U30G", "DNA 1": "CAATCTGAATTCCGGTCTCCC", "DNA 2": "TGGTGGCTACGACGGGATT"}, "B9": {"name": "ACCAGGG (DNA:RNA)", "RNA": "B1 RNA with U25A, G26C, U28A, U29G, U30G", "DNA 1": "CAATCTGAATTCCGGTCTCCC", "DNA 2": "TGGTGGCTACGACGGGATT"}, "B10": {"name": "CAGGUUG (DNA:RNA)", "RNA": "B1 RNA with U25C, G26A, C27G, U28G", "DNA 1": "CAATCTGAATTCCGGTCTCCC", "DNA 2": "TGGTGGCTACGACGGGATT"}, "B11": {"name": "GAGGUUG (DNA:RNA)", "RNA": "B1 RNA with U25G, G26A, C27G, U28G", "DNA 1": "CAATCTGAATTCCGGTCTCCC", "DNA 2": "TGGTGGCTACGACGGGATT"}, "B12": {"name": "CCCCAGG (DNA:RNA)", "RNA": "B1 RNA with U25C, G26C, U28C, U29A, U30G", "DNA 1": "CAATCTGAATTCCGGTCTCCC", "DNA 2": "TGGTGGCTACGACGGGATT"}, "B13": {"name": "GAGGAGG (DNA:RNA)", "RNA": "B1 RNA with U25G, G26A, C27G, U28G, U29A, U30G", "DNA 1": "CAATCTGAATTCCGGTCTCCC", "DNA 2": "TGGTGGCTACGACGGGATT"}, "B14": {"name": "UCCCCAC (DNA:RNA)", "RNA": "B1 RNA with G26C, U28C, U29C, U30A, G31C", "DNA 1": "CAATCTGAATTCCGGTCTCCC", "DNA 2": "TGGTGGCTACGACGGGATT"}, "B15": {"name": "CUACCCG (DNA:RNA)", "RNA": "B1 RNA with U25C, G26U, C27A, U28C, U29C, U30C", "DNA 1": "CAATCTGAATTCCGGTCTCCC", "DNA 2": "TGGTGGCTACGACGGGATT"}, "B16": {"name": "GUGUCAG (DNA:RNA)", "RNA": "B1 RNA with U25G, G26U, C27G, U29C, U30A", "DNA 1": "CAATCTGAATTCCGGTCTCCC", "DNA 2": "TGGTGGCTACGACGGGATT"}, "B17": {"name": "AUACAAG (DNA:RNA)", "RNA": "B1 RNA with U25A, G26U, C27A, U28C, U29A, U30A", "DNA 1": "CAATCTGAATTCCGGTCTCCC", "DNA 2": "TGGTGGCTACGACGGGATT"}, "B18": {"name": "CAAUGCG (DNA:RNA)", "RNA": "B1 RNA with U25C, G26A, C27A, U29G, U30C", "DNA 1": "CAATCTGAATTCCGGTCTCCC", "DNA 2": "TGGTGGCTACGACGGGATT"}, "B19": {"name": "GGGAUGA (DNA:RNA)", "RNA": "B1 RNA with U25G, C27G, U28A, U30G, G31A", "DNA 1": "CAATCTGAATTCCGGTCTCCC", "DNA 2": "TGGTGGCTACGACGGGATT"}, "B20": {"name": "CGCGCUU (DNA:RNA)", "RNA": "B1 RNA with U25C, U28G, U29C, G31U", "DNA 1": "CAATCTGAATTCCGGTCTCCC", "DNA 2": "TGGTGGCTACGACGGGATT"}}, "note": "Substitutions are numbered along the chain they refer to; changes in the protein carry UniProt numbers. Over roughly 16,000 sequences, “ka relative to ugcaugu” has its median near 0.096; the highest 2% begin near 0.35. Only a selection was taken, and the highest values are over-represented in it overall."}
{"target": "T1, RBFOX1 RRM RbFoxmut (Fox-RRM*) (Homo sapiens, UniProt Q9NWB1 109-208, R118D;E147R;N151S;E152T)", "T1 sequence": "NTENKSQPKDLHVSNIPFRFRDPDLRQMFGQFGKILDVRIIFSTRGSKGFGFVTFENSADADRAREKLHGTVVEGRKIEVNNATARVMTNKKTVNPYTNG", "experiment": "EMSA; HiTS-Eq, 1 nM pool, 10 min; buffer printed only for the single-RNA assays: 10 mM Tris pH 7.5, 150 mM NaCl, 3.4 mM EDTA, 0.001% NP-40, 30 C", "conditions": "tags: His6 N-terminal (pET28a); label: 5' 32P", "method_in_brief": "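These values rest on relative association constants, computed from read-count changes of each RNA species versus the control reaction and normalised to the cognate motif. Reads came from free RNA recovered by 8% native PAGE after purified RbFox RRM (wild type or mutant) at increasing concentrations was equilibrated for 10 min in 50 µL with 1 nM of a 5′-radiolabelled pool with 7 randomized nucleotides and DNA-annealed flanks.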"}
{"binder": "B1", "binding signal": "0.179 KA relative to UGCAUGU"}
{"binder": "B2", "binding signal": "0.142 KA relative to UGCAUGU"}
{"binder": "B3", "binding signal": "0.0824 KA relative to UGCAUGU"}
{"binder": "B4", "binding signal": "0.0789 KA relative to UGCAUGU"}
{"binder": "B5", "binding signal": "0.578 KA relative to UGCAUGU"}
{"binder": "B6", "binding signal": "0.104 KA relative to UGCAUGU"}
{"binder": "B7", "binding signal": "0.0689 KA relative to UGCAUGU"}
{"binder": "B8", "binding signal": "0.0996 KA relative to UGCAUGU"}
{"binder": "B9", "binding signal": "0.0771 KA relative to UGCAUGU"}
{"binder": "B10", "binding signal": "0.371 KA relative to UGCAUGU"}
{"binder": "B11", "binding signal": "0.552 KA relative to UGCAUGU"}
{"binder": "B12", "binding signal": "0.0949 KA relative to UGCAUGU"}
{"binder": "B13", "binding signal": "0.0833 KA relative to UGCAUGU"}
{"binder": "B14", "binding signal": "0.118 KA relative to UGCAUGU"}
{"binder": "B15", "binding signal": "0.0609 KA relative to UGCAUGU"}
{"binder": "B16", "binding signal": "0.137 KA relative to UGCAUGU"}
{"binder": "B17", "binding signal": "0.0924 KA relative to UGCAUGU"}
{"binder": "B18", "binding signal": "0.13 KA relative to UGCAUGU"}
{"binder": "B19", "binding signal": "0.267 KA relative to UGCAUGU"}
{"binder": "B20", "binding signal": "0.1 KA relative to UGCAUGU"}
